Data as given in PubChem BioAssay (Tox21).
Several values for one entry are separate records, joined by “and”; a condition that tells them apart may be missing. Equal values may be shown once. Results filed as inconclusive are left out. The source holds several records for some structures; these can differ, active in one and inactive in another. Activity calls are given as the source filed them. Unless noted, the call rests on the fitted dose curve; in most records, active means well fitted curve in the direction sought with a large enough effect in the repeat runs; inconclusive means weak or mixed curves; inactive means no such curve, though single readings can be large; an effect the other way counts as inactive or inconclusive.

Columns and labels:
[1] = A CellTox Green Cytotoxicity Assay to monitor cytotoxicity in HepG2 cells - 8 hour (AID 1224890); further: nearly all actives have a fitted effect of over 45% in size
Method in brief: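 Nonlytic assay: viable cells exclude the dye, so fluorescence scales with cell death. HepG2 at 600 cells/well, compounds added after 5 h, signal read across 40 h.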

[2] = qHTS assay to identify small molecule antagonists of the estrogen receptor alpha (ER-alpha) signaling pathway using the BG1 cell line in the presence of 0.1 nM 17-beta-estradiol - cell viability counter screen (AID 1259241); further: nearly all actives have a fitted effect of over 40% in size; further: potency means the concentration at half of the fitted maximal effect
Method in brief: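 In this screen, hormone-deprived VM7Luc4E2 cells were seeded at 4,000 per well, dosed with compound and 0.1 nM estradiol final, and incubated 22 hr at 37C and 5% CO2; fluorogenic live-cell protease signal reported viability.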

[3] = biological target: Estrogen receptor (Homo sapiens) (UniProt P03372); experiment: qHTS assay to identify small molecule antagonists of the estrogen receptor alpha (ER-alpha) signaling pathway using the BG1 cell line in the presence of 0.1 nM 17-beta-estradiol (AID 1259244); further: nearly all actives have a fitted effect of over 50% in size; further: potency means the concentration at half of the fitted maximal effect
Estrogen receptor (Homo sapiens), sequence (P03372 whole entry, looked up): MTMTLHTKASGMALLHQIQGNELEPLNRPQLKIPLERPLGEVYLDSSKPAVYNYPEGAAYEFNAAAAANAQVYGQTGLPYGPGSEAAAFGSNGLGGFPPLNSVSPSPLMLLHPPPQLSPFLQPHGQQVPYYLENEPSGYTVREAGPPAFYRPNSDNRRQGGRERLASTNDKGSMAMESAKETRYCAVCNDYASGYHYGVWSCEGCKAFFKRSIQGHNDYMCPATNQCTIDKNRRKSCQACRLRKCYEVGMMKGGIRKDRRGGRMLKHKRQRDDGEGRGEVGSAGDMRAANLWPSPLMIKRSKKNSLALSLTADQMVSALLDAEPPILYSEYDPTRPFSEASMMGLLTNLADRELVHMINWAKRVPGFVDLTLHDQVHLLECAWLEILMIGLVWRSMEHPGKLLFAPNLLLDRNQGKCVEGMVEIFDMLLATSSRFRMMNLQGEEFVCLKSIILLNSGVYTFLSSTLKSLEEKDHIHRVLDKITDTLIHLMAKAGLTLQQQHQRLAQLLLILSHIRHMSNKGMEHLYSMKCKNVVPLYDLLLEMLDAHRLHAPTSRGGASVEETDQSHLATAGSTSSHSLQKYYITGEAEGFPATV
Method in brief: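 VM7Luc4E2; 4xERE-luciferase; 0.1 nM E2 final; 22 h co-incubation, 37C; ONE-Glo luminescence after 30 min at room temperature.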

[4] = qHTS assay to identify small molecule HDAC inhibitors (AID 1259364); further: potency means the concentration at half of the fitted maximal effect;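 further: wild-type HCT-116 cells with endogenous class I/II HDAC activity; nearly all actives have a fitted effect of over 45% in size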
Method in brief: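 Relative class I and II HDAC activity is taken from the luminogenic signal in HCT-116 cells, with compound exposure 2 hr and reagent development 30 min at room temperature.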

[5] = qHTS assay to identify small molecule HDAC inhibitors - cell viability counter screen (AID 1259365); further: series mostly up to about 92 µM; nearly all actives have a fitted effect of over 50% in size
Method in brief: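 Measured quantity is CellTiter-Glo luminescence from wild-type HCT-116 cells after compound incubation of 2hr at 37C, 5% CO2; reagent developed 30min at room temperature.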

[6] = qHTS assay to identify small molecule agonists of the sonic hedgehog signaling (Shh) pathway - cell viability counter screen (AID 1259366); further: nearly all actives have a fitted effect of over 50% in size; further: potency means the concentration at half of the fitted maximal effect
Method in brief: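 In quantitative high-throughput format, 3T3 Gli1-Luc cells were exposed to compounds for 24hr and multiplexed for viability using CellTiter-Fluor, incubated 1hr at 37C before the fluorescence read.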

[7] = qHTS assay to identify small molecule antagonists of the sonic hedgehog signaling (Shh) pathway - cell viability counter screen (AID 1259367); further: nearly all actives have a fitted effect of over 55% in size
Method in brief: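 Cells: 3T3 Gli1-Luc, 2,000/well, 4 hr pre-incubation. Compounds in DMSO, then conditioned medium. Incubation 24 hr, 37C, 5% CO2. CellTiter-Fluor at 23 hr, 1 hr, fluorescence.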

[8] = qHTS assay to identify small molecule agonists of the sonic hedgehog signaling (Shh) pathway (AID 1259368; calls by dose curve;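 further: NIH/3T3-derived 3T3Gli1-Luc cells carrying a stable Gli1-driven firefly luciferase reporter; series mostly up to about 92 µM; nearly all actives have a fitted effect of over 15% in size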)
Method in brief: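 Mouse fibroblast (NIH/3T3) reporter cells with stably integrated Gli1-Luc were treated 24 hr with compound; firefly luciferase luminescence served as the read-out.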

[9] = qHTS assay to identify small molecule antagonists of the sonic hedgehog signaling (Shh) pathway (AID 1259369; calls by dose curve; further: nearly all actives have a fitted effect of over 45% in size; further: potency means the concentration at half of the fitted maximal effect)
Method in brief: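 Conditioned medium drives Shh signalling in 3T3Gli1-Luc cells; compounds in DMSO co-applied, 24hr at 37 C, then luciferase luminescence.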

[10] = qHTS assay to identify small molecule agonists of the androgen receptor (AR) signaling pathway in the presence of an antagonist - cell viability counter screen (AID 1259379); further: nearly all actives have a fitted effect of over 25% in size; further: potency means the concentration at half of the fitted maximal effect
Method in brief: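 A CellTiter-Fluor read-out measured viability of MDA-kb2 reporter cells (MMTV promoter with AR and GR response elements). Treatment: nilutamide 3.0uM final with compounds at 15 concentrations, 16 hr, 37C, 0% CO2.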

[11] = qHTS assay to identify small molecule agonists of the estrogen receptor beta (ER-beta) signaling pathway - cell viability counter screen (AID 1259380); further: nearly all actives have a fitted effect of over 30% in size; further: potency means the concentration at half of the fitted maximal effect
Method in brief: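 Cells used were ER-beta-UAS-bla HEK293T in medium with 2% charcoal-stripped FBS. They were treated for 16 hr at 37C. Viability came from CellTiter-Glo luminescence.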

[12] = qHTS assay to identify small molecule antagonists of the estrogen receptor beta (ER-beta) signaling pathway - cell viability counter screen (AID 1259382); further: nearly all actives have a fitted effect of over 55% in size; further: potency means the concentration at half of the fitted maximal effect
Method in brief: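 Agonist-stimulated (1nM E2) ER-beta-UAS-bla HEK293T cells are incubated with library compounds for 16 hr at 37C. Cell viability is then assessed in the reporter-assay wells by adding CellTiter-Glo and reading luminescence after 30 min.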

[13] = biological target: Estrogen receptor (Homo sapiens) (UniProt P03372); experiment: qHTS assay to identify small molecule agonists of the estrogen receptor alpha (ER-alpha) signaling pathway in the presence of an antagonist (AID 1259383; calls by dose curve; further: top concentration of the series differs between compounds; nearly all actives have a fitted effect of over 15% in size)
Method in brief: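 Using VM7Luc4E2 cells seeded 24hr before treatment, antagonist ICI-182,780 (10.0nM final) was added, followed by compounds at 15 concentrations. Plates incubated 22hr; ONE-Glo luminescence quantified reporter activity.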

[14] = qHTS assay to identify small molecule agonists or antagonists of the thyroid stimulating hormone receptor (TSHR) signaling pathway - wild type cell line counter screen (AID 1259384; calls by dose curve)
Method in brief: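 Counter screen in untransfected Hek293: compounds (15-point titration, triplicate) plus phosphodiesterase inhibitor Ro20-1724 added after 18 h plating; 30 min RT. Intracellular cAMP via competitive d2/cryptate immunoassay, 1 h incubation.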

[15] = biological target: Estrogen receptor beta (Homo sapiens) (UniProt Q92731); experiment: qHTS assay to identify small molecule agonists of the estrogen receptor beta (ER-beta) signaling pathway (AID 1259377; active means well fitted activation curve with a large enough effect in the signal ratio in the repeat runs, not every such curve was filed as active; the % refers to the signal ratio)
Estrogen receptor beta (Homo sapiens), sequence (Q92731 whole entry, looked up): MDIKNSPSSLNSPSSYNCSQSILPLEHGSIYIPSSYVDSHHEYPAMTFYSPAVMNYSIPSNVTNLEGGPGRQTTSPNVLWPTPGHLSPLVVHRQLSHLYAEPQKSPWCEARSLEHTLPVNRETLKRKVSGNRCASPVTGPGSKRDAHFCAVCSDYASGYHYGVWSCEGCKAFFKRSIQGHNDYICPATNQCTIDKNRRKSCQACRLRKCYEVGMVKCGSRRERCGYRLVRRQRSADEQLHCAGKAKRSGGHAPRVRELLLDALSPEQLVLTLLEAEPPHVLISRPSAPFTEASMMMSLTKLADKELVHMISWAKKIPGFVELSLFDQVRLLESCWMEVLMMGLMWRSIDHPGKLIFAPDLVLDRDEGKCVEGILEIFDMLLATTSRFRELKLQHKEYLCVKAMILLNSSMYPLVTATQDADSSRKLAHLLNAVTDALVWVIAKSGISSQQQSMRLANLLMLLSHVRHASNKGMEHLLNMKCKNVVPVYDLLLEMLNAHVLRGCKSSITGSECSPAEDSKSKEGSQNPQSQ
Method in brief: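 Reporter cells (HEK293T, ER-beta-UAS-bla) receive compounds or DMSO after a 6 hr pre-incubation. They then incubate 16 hr at 37C/5% CO2, and fluorescence from LiveBLAzer B/G substrate is measured after 2 hours at room temperature.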

[16] = qHTS assay to identify small molecule phospholipidosis (PLD) inducers (AID 1259344; active means well fitted curve in the direction sought with a large enough effect; an effect the other way counts as inactive or inconclusive)
Method in brief: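 Phospholipidosis is scored by imaging LipidTOX-stained pits in HepG2 cells exposed to compound for 24 h at 37 C; pit counts and integrated intensities per well and per cell serve as outputs.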

[17] = biological target: Estrogen receptor beta (Homo sapiens) (UniProt Q92731); experiment: qHTS assay to identify small molecule antagonists of the estrogen receptor beta (ER-beta) signaling pathway (AID 1259378; active means well fitted inhibition curve with a large enough effect in the signal ratio in the repeat runs, not every such curve was filed as active; the % refers to the signal ratio; further: potency means the concentration at half of the fitted maximal effect)
Method in brief: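 Antagonist mode: compounds added to beta-lactamase reporter HEK293T ER-beta-UAS cells stimulated with E2 (1nM final), 16 hr at 37C. LiveBLAzer B/G FRET substrate, 2 hours room temperature, fluorescence read-out.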

Measured: Potency

O=S(=O)(Oc1ccc(Cl)cc1Cl)c1ccccc1
not listed: [15] | [16] | [17]
inactive: all other assays above

CC(C)NCC(O)COc1cccc2ccccc12 (stereo not given)
active: [9] 24.3 µM | [11] 55 µM and 54.5 µM | [12] 27.6 µM
not listed: [3] | [13] | [14] | [16] | [17]
inactive: all other assays above

CC1=C(/C=C/C(C)=C/C=C/C(C)=C/CO)C(C)(C)CCC1
inactive and 64.4 µM (active): [17]
not listed: [9]
inactive: all other assays above

Oc1c(Cl)cc(Cl)c(Cl)c1Cl
active: [3] 47.5 µM and 61.1 µM
not listed: [9] | [11] | [12] | [16] | [17]
inactive: all other assays above

CCOC(=O)/C=C\C(=O)OCC
not listed: [15] | [16] | [17]
inactive: all other assays above

Oc1ccc2ccccc2c1N=Nc1ccccc1
active: [2] 30.6 µM | [4] 21.7 µM and 15.4 µM | [6] 34.3 µM | [10] 21.7 µM and 27.3 µM
not listed: [11] | [16]
inactive: all other assays above

C/C=C(C)/C=C/C=C(C)C
active: [9] 27.3 µM
not listed: [3] | [13] | [14] | [16]
inactive: all other assays above

CC(=O)CCc1ccccc1
not listed: [3] | [13] | [16]
inactive: all other assays above

O=S(=O)(O)c1cc(S(=O)(=O)O)c2c(N=Nc3ccccc3)c(O)ccc2c1
active: [10] 30.8 µM and 54.5 µM
not listed: [2] | [6] | [7] | [9] | [16]
inactive: all other assays above

CCCCCCCCCCCCOCC1CO1 (stereo not given)
not listed: [16]
inactive: all other assays above

c1ccc2[nH]cnc2c1
not listed: [3] | [9] | [13] | [14] | [15] | [16] | [17]
inactive: all other assays above

OCCOCCOCCOCCO
not listed: [16]
inactive: all other assays above

OC1CCCC1
not listed: [16]
inactive: all other assays above
